# Compound activity deposited in PubChem BioAssay by National Center for Advancing Translational Sciences (NCATS).
# Compounds with a hit are over-represented: about 16% of the library has one in this group of screens.
# miR-21 act: qHTS Assay for Modulators of miRNAs and/orActivators of miR-21 | Potency, µM (doses to about 38.3 µM), hits mostly activators | HeLa miR-21 FLuc reporter, luciferase, 48 h | 340,000 tested, under 10 active;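 note: miR-21 action dims this reporter so a rising signal means less miR-21 action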
#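 HeLa miR-21-FLuc reporter line, endogenous miR-21; 2000 cells/well in DMEM/10% FBS; compound titration up to ~40uM final, 48 h, 37 degree Celsius; luciferase detection reagent, 15 min lysis, CCD luminescence.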
# TDP1 inh: qHTS Assay for Inhibitors of Tyrosyl-DNA Phosphodiesterase (TDP1); Tyrosyl-DNA phosphodiesterase 1 (Homo sapiens), Q9NUW8; recombinant TDP1, AlphaScreen DNA substrate cleavage; Potency, µM (highest dose often 130 µM), actives largely listed as inhibitors; actives 0.28% (n = 350,000); AID 485290, 2010; note: nearly all actives have a fitted effect of over 40% in size
# Target sequence (Q9NUW8 whole entry, looked up): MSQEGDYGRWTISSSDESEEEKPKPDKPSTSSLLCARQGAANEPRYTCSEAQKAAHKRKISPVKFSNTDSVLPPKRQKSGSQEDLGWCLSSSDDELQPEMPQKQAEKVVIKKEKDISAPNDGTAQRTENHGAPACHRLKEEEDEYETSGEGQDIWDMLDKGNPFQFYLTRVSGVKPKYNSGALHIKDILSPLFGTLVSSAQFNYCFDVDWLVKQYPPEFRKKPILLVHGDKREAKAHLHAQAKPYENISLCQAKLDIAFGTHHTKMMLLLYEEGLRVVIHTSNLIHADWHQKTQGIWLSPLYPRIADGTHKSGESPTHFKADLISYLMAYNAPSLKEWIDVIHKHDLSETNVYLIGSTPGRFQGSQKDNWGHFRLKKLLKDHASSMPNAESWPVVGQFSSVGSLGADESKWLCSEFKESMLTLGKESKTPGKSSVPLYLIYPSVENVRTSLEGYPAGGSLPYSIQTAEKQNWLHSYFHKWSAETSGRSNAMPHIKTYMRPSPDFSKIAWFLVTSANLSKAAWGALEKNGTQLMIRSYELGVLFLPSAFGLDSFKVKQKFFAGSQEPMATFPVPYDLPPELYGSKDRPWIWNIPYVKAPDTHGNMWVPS
#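 Recombinant E. coli-expressed Tdp1 (1 nM) preincubated with compound 15 min at RT, then 5'-biotin/3'-phosphotyrosine-FITC DNA substrate (15 nM) added for 5 min. AlphaScreen beads (10 ug/ml) added, 10 min RT; tyrosine-FITC cleavage read as signal loss.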
# uPA generation: qHTS for Inhibitors of Cell Surface uPA Generation; cell surface uPA generation assay, qHTS; Potency, µM (top dose mostly 38.3 µM), usual class: inhibitors; actives 0.31% (n = 330,000); AID 540303, 2011; active = well fitted inhibition curve with a large enough effect; inconclusive = small, poorly fitted or top-dose-only effect; inactive = no such curve, though single readings can be large or run the other way; tested in mouse RAW 264.7 cells; note: nearly all actives have a fitted effect of over 55% in size
# TDP1 cell noCPT: qHTS for Inhibitors of human tyrosyl-DNA phosphodiesterase 1 (TDP1): qHTS in cells in absence of CPT; actives 15% (n = 420,000); Potency, µM (titrated, usually from 46.2 µM), hits mostly inhibitors; DT40 Tdp1-/- hTDP1 cells, no CPT, ATP luminescence, 48 h; note: nearly all actives have a fitted effect of over 55% in size
#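 No-CPT arm: Tdp1-/-;hTDP1 DT40 cells (400/well) plus compounds, incubated ≥48 hr at 37 °C. Readout CellTiter-Glo luminescence.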
# DT40 TDP1 CPT: qHTS for Inhibitors of human tyrosyl-DNA phosphodiesterase 1 (TDP1): qHTS in cells in presence of CPT. chicken DT40 Tdp1-/-;hTDP1 cells + 20 nM CPT, ATP luminescence, 48 h. Potency, µM (highest dose often 46.2 µM), most hits filed as inhibitors. actives 12% (n = 420,000); note: nearly all actives have a fitted effect of over 55% in size
#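 Chicken DT40 Tdp1-/- cells stably complemented with human TDP1 were seeded at 400 cells/well in medium containing 20 nM camptothecin, exposed to pin-transferred compounds, and grown at 37 °C for at least 48 hr. Viability was read as ATP luminescence.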
# Hits are given with their value; . = inactive; ? = inconclusive; / = no result given. Unless noted, calls come from the whole dose curve; as a rule, active = well fitted curve in the direction sought with a large enough effect; inconclusive = small, poorly fitted or top-dose-only effect, or another doubt; inactive = no such curve, though single readings can be large; an effect the other way counts as inactive or inconclusive.
SMILES,miR-21 act,TDP1 inh,uPA generation,TDP1 cell noCPT,DT40 TDP1 CPT
C=CCOC(=O)C1=C[C@@H](c2coc3ccccc3c2=O)[C@H](CCCO)[C@@H](OCC)O1,.,.,.,?,?
CCN(CC)S(=O)(=O)c1cccc(C(=O)N2CCCc3ccccc32)c1,.,.,.,?,?
Cc1ccc2nc(NC(=O)C3CCN(S(=O)(=O)c4cccs4)CC3)sc2c1,.,.,/,16µM,23µM
COc1cccc(-c2nc(C(=O)NCC3CCCO3)cc3c2[nH]c2ccccc23)c1 (configuration not stated),.,/,?,2.3µM,2.6µM
CCc1cc(Cl)c(OC)c(C(=O)NC[C@@H]2CCCN2CC)c1O,/,.,?,25.9µM,?
O=C(NCC1CCCCC1)C1(CC2CC(c3cccc(Br)c3)=NO2)CCNCC1 (configuration not stated),?,/,.,16.4µM,16.4µM
Cc1cc(C)c(NC(=O)CSc2n[nH]c(-c3ccccc3Cl)n2)c(C)c1,.,.,/,6.5µM,?
COc1cc(OC)cc(C(=O)N[C@H](C(=O)NC2CCCc3ccccc32)C(C)C)c1 (some centres not stated),/,.,.,16µM,?
CC(c1ccccc1)C1C(C#N)=C(N)OC2=C1C(=O)CC(C)(C)C2 (configuration not stated),.,.,.,.,.
Cc1ccccc1S(=O)(=O)NC(=O)C1(C)CCN1C(=O)C1(c2ccccc2)CC1 (configuration not stated),/,/,/,.,.
O=C1CSc2ccc(S(=O)(=O)CCC(=O)NC3CCCCC3)cc2N1,.,.,.,?,.
CCOC(=O)C(CC)/C(C)=N\NC(=O)CCC(=O)Nc1ccc(Cl)cc1Cl (configuration not stated),.,.,.,.,.
O=C(NCCCN1CCOCC1)c1sc2cc([N+](=O)[O-])ccc2c1Cl,.,.,.,?,.
Cc1ccc2nc(Nc3cccc(C(F)(F)F)c3)c3nnnn3c2c1,.,.,/,?,?
COc1ccccc1C(NC(C)=O)c1c(O)ccc2ccc(O)cc12 (configuration not stated),/,/,.,.,.
CCOc1cc(N2CCOCC2)c(OCC)cc1NC(=O)COC(=O)CCOc1ccc(C)cc1,/,.,.,?,?
O=C1c2cccnc2C(=O)N1c1nc(-c2ccccc2)cs1,/,/,/,.,.
CCOc1ccc(NC(=O)c2ccc(N3CC4CC(C3)c3cccc(=O)n3C4)c(NC(=O)c3cccnc3)c2)cc1 (configuration not stated),.,.,.,.,.
CC(CNC(=O)C1CCCCC1)NC(=O)C1CCCCC1 (configuration not stated),.,.,.,.,.
COc1ccc(-c2cc(C(=O)N3CCN(C(c4ccccc4)c4ccccc4)CC3)no2)cc1,.,.,/,?,23µM
Cc1ccc(C)c(OCC(=O)NNC(=O)CSC(=S)N2CCCC2)c1,/,/,.,.,.
C=CCn1c(N)c(C(=O)OC(C)(C)C)c2nc3ccccc3nc21,.,.,.,12µM,21µM
O=C(c1ccc(S(=O)(=O)NCC2CCCO2)cc1)N1CCN(c2cccc(Cl)c2)CC1 (configuration not stated),.,.,?,14.6µM,14.6µM
O=C(c1ccc(Cl)cc1[N+](=O)[O-])N1CCN(c2ccccn2)CC1,.,.,.,.,.
Cc1ccc(Sc2nc(-c3ccccc3)nnc2C(F)(F)F)cc1,.,.,.,21µM,21µM
SMILES,miR-21 act,TDP1 inh,uPA generation,TDP1 cell noCPT,DT40 TDP1 CPT
Cc1cccc(NC(=O)CSc2nc3ccccc3c3nc(CCc4c(C)n[nH]c4C)nn23)c1,.,.,.,13µM,16.4µM
CCc1ccc(CNC(=O)c2ccc(CSc3nc4ccncc4n3Cc3ccccc3)cc2)cc1,.,.,/,23.1µM,16.4µM
C#CC(C)(CC)NC(=O)c1cc2cccc(CC=C)c2oc1=O (configuration not stated),.,.,.,?,.
CC(C)C[C@@H](CNCC(=O)[C@H](Cc1c[nH]c2ccccc12)NC(=O)c1[nH]cnc1C(=O)N[C@@H](C)CN)NC(=O)c1nc[nH]c1C(=O)N[C@@H](Cc1ccccc1)C(=O)O,/,/,.,.,.
OCCNc1nc(N2CCN(c3ccccc3)CC2)nc2ccccc12,.,.,.,?,23µM
COc1cccc(Cn2c(Cn3c(-c4cnccn4)nc4ccccc43)nc3ccccc32)c1,/,/,/,?,.
CC(=O)Nc1ccc(S(=O)(=O)NCC2CCC(C(=O)NC(C)c3ccccc3)CC2)cc1 (configuration not stated),.,.,.,.,.
CC(=O)NC(=S)Nc1ccc(NC(=O)c2cccs2)cc1,.,.,.,?,.
O=C(C1=NOC(CNc2ncc(C(F)(F)F)cc2Cl)C1)N1CCOCC1 (configuration not stated),.,.,.,.,0.46µM
Cc1ccc(NC(=O)CN(c2ccc(Cl)cc2)S(=O)(=O)c2cc([N+](=O)[O-])ccc2Cl)c(C)c1,.,.,.,15µM,?
Cc1c(Br)c(C(=O)NNC(=O)c2ccc(C(C)(C)C)cc2)nn1C,.,.,.,?,?
O=C(c1cc(Br)ccc1O)N1CCN(S(=O)(=O)Cc2ccccc2)CC1,/,.,?,11.6µM,?
COc1cc(NCCC(=O)c2cccs2)c(OC)cc1Cl,.,.,.,4.6µM,3.7µM
CCN(CC)c1ncnc2scc(C3COc4ccccc4O3)c12 (configuration not stated),.,.,.,?,16µM
CN(Cc1ccc2c(c1)OCO2)C(=O)c1cc(-c2ccccc2)c(N2CCOCC2)s1,/,.,.,?,?
CCC1=C(c2ccc(C)cc2)S(=O)(=O)N=C1N1CCC(C(=O)N2CCCCC2)CC1,.,.,/,?,.
CC(C)(C)OC(=O)C[C@@H]1C/C=C\C[C@@H](CC(=O)N(CCO)Cc2ccccc2)C(=O)NC[C@@H](c2ccccc2)OC1=O,/,.,.,?,21µM
NC(=O)c1ccsc1NC(=O)CCc1ccccc1,.,/,.,?,?
COC(CC(=O)NNC(=S)Nc1ccc(Cl)cc1)OC,.,.,.,18µM,18µM
CCCC(=O)N1CCN(c2ccc(NC(=O)c3sc4ccccc4c3Cl)cc2)CC1,.,.,.,?,.
CCN(CC)S(=O)(=O)c1ccc(Cl)c(C(=O)OC)c1,.,.,/,.,.
c1ccc(-c2ccccc2OCCN2CCCC2)cc1,.,.,.,.,.
COc1ccc(CCCC(=O)NC(C)c2ccccc2)cc1 (configuration not stated),.,.,.,.,.
CN(C(=O)Cn1nc(C(=O)O)c2ccccc2c1=O)C1CCCCC1,/,.,.,.,.
Cc1ccc2[nH]cc(C(=O)CCl)c2c1,?,.,.,4.1µM,2.6µM
CC1(C)CC(=O)C2=C(C1)NC(Nc1nc3ccccc3o1)=NC2c1cccnc1 (configuration not stated),/,.,/,.,?
